Results published in article PMC5700166.
Residue numbers refer to the chain shown, from its start.

Assays:
Assay in all cases: protein-binding microarray (PBM); PBM: ~300 nM protein, 6 mM HEPES pH 7.8, 80 mM KCl, 0.5 mM EDTA, 0.5 mM EGTA, 6% glycerol, 35 ng/ul poly-dIdC, 1% milk, 1 h, room temperature; Ap Aiptasia and Nv Nematostella (sea anemones) / Co Capsaspora / Aq Amphimedon (sponge) / Dm Drosophila / Hu human; RHD is the Rel homology domain; high values mean tight binding
Details in all cases: dsDNA, one strand shown
[1] = molecular target: T1, GST-Ap-NF-kB RHD (Exaiptasia pallida (Aiptasia), UniProt A0A913YAJ5 2-422)
T1 sequence: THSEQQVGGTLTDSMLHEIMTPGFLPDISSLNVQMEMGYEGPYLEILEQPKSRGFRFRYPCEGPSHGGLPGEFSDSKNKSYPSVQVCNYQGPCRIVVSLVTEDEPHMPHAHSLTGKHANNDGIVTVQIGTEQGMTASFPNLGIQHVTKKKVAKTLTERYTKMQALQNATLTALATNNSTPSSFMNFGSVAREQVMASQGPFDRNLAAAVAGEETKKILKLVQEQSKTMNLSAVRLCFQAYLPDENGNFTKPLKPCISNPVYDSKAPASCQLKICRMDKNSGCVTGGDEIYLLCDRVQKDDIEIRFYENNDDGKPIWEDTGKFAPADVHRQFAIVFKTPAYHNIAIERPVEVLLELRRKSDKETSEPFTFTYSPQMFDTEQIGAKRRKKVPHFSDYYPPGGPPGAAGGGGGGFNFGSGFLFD

[2] = molecular target: T2, GST-Nv-NF-kB (Ser allele) (Nematostella vectensis, UniProt A7UNT2 2-411)
T2 sequence: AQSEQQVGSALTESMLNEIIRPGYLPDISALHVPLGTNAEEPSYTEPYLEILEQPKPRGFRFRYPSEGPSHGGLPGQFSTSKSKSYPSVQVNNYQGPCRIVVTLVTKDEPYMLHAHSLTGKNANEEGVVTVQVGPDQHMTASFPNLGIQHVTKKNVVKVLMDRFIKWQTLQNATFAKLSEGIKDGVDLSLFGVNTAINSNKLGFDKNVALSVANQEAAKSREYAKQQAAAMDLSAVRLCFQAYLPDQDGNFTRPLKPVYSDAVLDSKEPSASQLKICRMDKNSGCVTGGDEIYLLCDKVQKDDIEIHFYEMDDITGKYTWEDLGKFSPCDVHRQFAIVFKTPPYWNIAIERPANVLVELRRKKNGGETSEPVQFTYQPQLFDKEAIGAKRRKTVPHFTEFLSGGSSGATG

[3] = molecular target: T3, GST-Co-NF-kB (Capsaspora owczarzaki, UniProt F1ARL5 200-546)
T3 sequence: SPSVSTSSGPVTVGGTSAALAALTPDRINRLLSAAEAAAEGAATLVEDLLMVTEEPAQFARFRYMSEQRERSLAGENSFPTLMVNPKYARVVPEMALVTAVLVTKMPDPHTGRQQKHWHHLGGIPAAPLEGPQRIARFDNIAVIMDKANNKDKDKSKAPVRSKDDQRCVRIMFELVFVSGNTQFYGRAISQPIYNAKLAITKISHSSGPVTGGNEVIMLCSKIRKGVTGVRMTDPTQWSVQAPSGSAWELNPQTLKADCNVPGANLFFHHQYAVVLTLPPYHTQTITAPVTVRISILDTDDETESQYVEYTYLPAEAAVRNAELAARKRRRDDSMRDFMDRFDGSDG

[4] = molecular target: T4, GST-Aq-NF-kB (Amphimedon queenslandica, UniProt A9Y5G7 2-389)
T4 sequence: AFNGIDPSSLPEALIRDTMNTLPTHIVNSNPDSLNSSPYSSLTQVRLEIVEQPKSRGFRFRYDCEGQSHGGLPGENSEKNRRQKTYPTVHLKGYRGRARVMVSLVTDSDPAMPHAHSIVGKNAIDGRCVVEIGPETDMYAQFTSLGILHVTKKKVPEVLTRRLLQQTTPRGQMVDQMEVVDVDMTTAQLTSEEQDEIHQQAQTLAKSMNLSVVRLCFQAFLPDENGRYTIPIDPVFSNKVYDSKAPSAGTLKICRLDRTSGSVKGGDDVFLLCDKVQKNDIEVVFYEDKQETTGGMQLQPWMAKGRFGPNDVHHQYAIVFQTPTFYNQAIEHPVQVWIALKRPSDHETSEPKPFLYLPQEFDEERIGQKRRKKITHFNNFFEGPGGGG

[5] = molecular target: GST-Hu-p50 (Homo sapiens, UniProt P19838 7-356)
Chain of GST-Hu-p50 (P19838 7-356): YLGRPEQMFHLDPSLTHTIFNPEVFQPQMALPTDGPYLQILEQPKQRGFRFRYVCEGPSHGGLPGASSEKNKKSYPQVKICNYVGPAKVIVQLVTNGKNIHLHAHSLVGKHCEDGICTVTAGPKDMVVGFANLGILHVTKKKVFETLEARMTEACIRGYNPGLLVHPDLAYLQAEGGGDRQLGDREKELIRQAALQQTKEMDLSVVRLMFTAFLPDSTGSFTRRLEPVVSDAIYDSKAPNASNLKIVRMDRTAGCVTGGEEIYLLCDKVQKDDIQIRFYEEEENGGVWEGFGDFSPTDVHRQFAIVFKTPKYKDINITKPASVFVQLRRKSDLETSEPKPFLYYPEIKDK

[6] = molecular target: T5, GST-Dm-Relish (Drosophila melanogaster, UniProt Q94527 99-473)
T5 sequence: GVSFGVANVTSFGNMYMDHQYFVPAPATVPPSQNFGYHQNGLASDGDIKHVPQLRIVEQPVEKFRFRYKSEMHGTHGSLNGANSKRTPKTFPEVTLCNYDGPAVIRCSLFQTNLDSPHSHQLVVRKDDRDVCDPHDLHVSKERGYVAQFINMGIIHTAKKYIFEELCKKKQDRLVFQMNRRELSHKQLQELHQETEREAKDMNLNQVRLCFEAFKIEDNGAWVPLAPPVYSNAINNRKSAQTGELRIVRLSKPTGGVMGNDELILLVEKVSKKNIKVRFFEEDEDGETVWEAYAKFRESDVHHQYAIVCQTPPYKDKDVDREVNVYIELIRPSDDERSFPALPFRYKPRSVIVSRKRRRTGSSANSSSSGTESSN

[7] = molecular target: T6, GST-Nv-NF-kB (Cys allele) (Nematostella vectensis, UniProt E5G601 2-411)
T6 sequence: T2 sequence with R21Q, S66C, N207S, Q215E, A217V, K225E, E268A, E399D

Row | Sequence | binding signal [1] [z-score] | binding signal [2] [z-score] | binding signal [3] [z-score] | binding signal [4] [z-score] | binding signal [5] [z-score] | binding signal [6] [z-score] | binding signal [7] [z-score]
1 | CCGATTAACATCAGGGGTAGAACTGATGTTAATCGGGTCTTGATTCGCTTGACGCTGCTG | 1.85 | 1.11 | 5.07 | 1.92 | 1.99 |  | 
2 | CCGATTAACATCAATTCCCCCCGTGATGTTAATCGGGTCTTGATTCGCTTGACGCTGCTG | 7.28 | 6.61 | 8.8 | 5.76 | 5.76 | 5.54 | 
3 | CCGATTAACATCAGGAGATCCCCTGATGTTAATCGGGTCTTGATTCGCTTGACGCTGCTG | 7.87 |  | 2.55 | 8.6 | 5.88 | 8.66 | 8.09
4 | CCGATTAACATCAGGGGCTTCCATGATGTTAATCGGGTCTTGATTCGCTTGACGCTGCTG | 4.37 |  |  | 5.03 | 4.38 | 6.97 | 4.89
5 | CCGATTAACATCACGGAAATACCTGATGTTAATCGGGTCTTGATTCGCTTGACGCTGCTG | 1.01 | 1.39 |  | 4.47 | 1.12 | 2.56 | 
6 | CCGATTAACATCACCCGGGTAAATGATGTTAATCGGGTCTTGATTCGCTTGACGCTGCTG | 1.42 | 1.15 | 2.41 | 1.02 | 1.11 |  | 
7 | CCGATTAACATCAAAATTCCCGATGATGTTAATCGGGTCTTGATTCGCTTGACGCTGCTG | 4.37 |  | 4.55 | 4.93 | 4.38 | 5.06 | 6.05
8 | CCGATTAACATCACGGGCTTCCCTGATGTTAATCGGGTCTTGATTCGCTTGACGCTGCTG | 1.85 |  |  | 4.57 | 1.14 | 7.65 | 2
9 | CCGATTAACATCACCCTCGAGGGTGATGTTAATCGGGTCTTGATTCGCTTGACGCTGCTG | 1.01 | 1.78 | 1.1 | 1.65 | 2.34 | 1.08 | 
10 | CCGATTAACATCAGGGGGTTGCATGATGTTAATCGGGTCTTGATTCGCTTGACGCTGCTG | 5.29 |  | 2.22 | 4.08 | 5.29 | 4.83 | 3.67
11 | CCGATTAACATCAAATCCCCCCCTGATGTTAATCGGGTCTTGATTCGCTTGACGCTGCTG | 8.93 | 9 | 9.25 | 6.62 | 6.87 | 7.98 | 
12 | CCGATTAACATCAGGACCTTCCCTGATGTTAATCGGGTCTTGATTCGCTTGACGCTGCTG | 2.74 |  |  | 5.89 | 1.95 | 1.9 | 2.66
13 | CCGATTAACATCAGGGAGTGCCCTGATGTTAATCGGGTCTTGATTCGCTTGACGCTGCTG | 2.83 |  |  | 5.66 | 1.98 | 3.85 | 2.18
14 | CCGATTAACATCAGATAAACCCCTGATGTTAATCGGGTCTTGATTCGCTTGACGCTGCTG | 4.36 |  |  | 4.77 | 4.53 | 5.22 | 4.29
15 | CCGATTAACATCAGAAAATCACCTGATGTTAATCGGGTCTTGATTCGCTTGACGCTGCTG | 2.77 |  |  | 3.39 | 5.67 | 6.91 | 3.28
16 | CCGATTAACATCAGGGGGGGACATGATGTTAATCGGGTCTTGATTCGCTTGACGCTGCTG | 5.67 |  | 7.08 | 4.34 | 4.11 | 3.75 | 5.09
17 | CCGATTAACATCAGGGGGGGTAATGATGTTAATCGGGTCTTGATTCGCTTGACGCTGCTG | 4.27 | 3.94 | 6.38 | 4.38 | 3.7 | 4.83 | 
18 | CCGATTAACATCAGGCATACCCCTGATGTTAATCGGGTCTTGATTCGCTTGACGCTGCTG | 1.96 |  | 1.89 | 3.12 | 1.59 | 1.3 | 1.5
19 | CCGATTAACATCAGGAAGATCCCTGATGTTAATCGGGTCTTGATTCGCTTGACGCTGCTG | 3.43 |  |  | 5.44 | 1.57 | 2.71 | 1.84
20 | CCGATTAACATCAGGGCCTTTTGTGATGTTAATCGGGTCTTGATTCGCTTGACGCTGCTG | 1.85 |  |  | 2.46 | 2.05 | 5.05 | 1.14
21 | CCGATTAACATCAGCCCCGGTGTTGATGTTAATCGGGTCTTGATTCGCTTGACGCTGCTG | 2.1 |  | 1.61 | 2.37 | 1.58 |  | 
22 | CCGATTAACATCACGGGAAGCCCTGATGTTAATCGGGTCTTGATTCGCTTGACGCTGCTG | 2.49 |  |  | 4.42 | 1.11 | 7.08 | 1.91
23 | CCGATTAACATCAAAAAAACACCTGATGTTAATCGGGTCTTGATTCGCTTGACGCTGCTG | 3.14 |  |  | 4.34 | 6.24 | 4.97 | 4.03
24 | CCGATTAACATCAAGGAACCCCCTGATGTTAATCGGGTCTTGATTCGCTTGACGCTGCTG | 8.43 |  | 2.03 | 6.6 | 6.57 | 10.4 | 5.99
25 | CCGATTAACATCAAGAGTCCCCCTGATGTTAATCGGGTCTTGATTCGCTTGACGCTGCTG | 7.54 |  | 5.05 | 5.26 | 5.46 | 5.74 | 5.23
26 | CCGATTAACATCAAAGCACCCCCTGATGTTAATCGGGTCTTGATTCGCTTGACGCTGCTG | 4.9 |  | 3.63 | 4.36 | 4.35 | 3.26 | 3.86
27 | CCGATTAACATCAAGGAATTCCCTGATGTTAATCGGGTCTTGATTCGCTTGACGCTGCTG | 6.83 |  | 4.22 | 8.14 | 5.07 | 8.03 | 7.7
28 | CCGATTAACATCAGGACTGCCCCTGATGTTAATCGGGTCTTGATTCGCTTGACGCTGCTG | 3.49 |  |  | 7.05 | 4.09 | 3.18 | 4.13
